# Measurements: PubChem BioAssay (NCATS)
# Results filed as inconclusive are left out. Calls of active or inactive are those of the source. The call rests on the fitted dose curve; in most records, active means well fitted curve in the direction sought with a large enough effect; inconclusive means small, poorly fitted or top-dose-only effect, or another doubt; inactive means no such curve, though single readings can be large; an effect the other way counts as inactive or inconclusive.
# How the values were obtained:
# [1] = qHTS of pediatric cancer cell lines to identify multiple opportunities for drug repurposing: Primary screen for control Hh wild type fibroblast cells (AID 1347106);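 further: series mostly up to about 46 µM; a drop in luminescence marks cytotoxicity and a rise apparent proliferation; nearly all actives have a fitted effect of over 55% in size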
# Summary of the method: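 Viability after 48 h compound treatment at 37C, 500-1,000 cells/well, read as ATP luminescence with CellTiter-Glo. Primary screens used 11-point (MIPE, 0.78 nM-46 µM) or 8-point (NPC, 0.59 nM-46 µM) final concentrations; follow-up screens used 11-point dilutions.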
# [2] = qHTS of pediatric cancer cell lines to identify multiple opportunities for drug repurposing: Primary screen for Rh30 cells (AID 1347107); further: nearly all actives have a fitted effect of over 75% in size; further: potency means the concentration at half of the fitted maximal effect
# Summary of the method: (§1)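 Cells (500-1,000/well) in growth media were settled 5 h at 37 degrees C, then given compounds for 48 h. Viability was read as CellTiter-Glo luminescence. Primary runs used MIPE at 11 points (0.78 nM-46 µM) and NPC at 8 points (0.59 nM-46 µM); follow-ups used 11 points.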
# [3] = qHTS of pediatric cancer cell lines to identify multiple opportunities for drug repurposing: Primary screen for Rh41 cells (AID 1347108); further: nearly all actives have a fitted effect of over 70% in size; further: potency means the concentration at half of the fitted maximal effect
# Summary of the method: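 500-1,000 cells/well; 5 h pre-incubation 37 °C/5% CO2; compound pinned; 48 h; CellTiter-Glo, 15 min RT; luminescence. MIPE 11-pt from 0.78 nM, NPC 8-pt from 0.59 nM final. Bortezomib 2.3 µM final as positive control.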
# [4] = qHTS of pediatric cancer cell lines to identify multiple opportunities for drug repurposing: Confirmatory screen for NB1643 cells (AID 1347109); details: NB1643 neuroblastoma cell viability; further: potency means the concentration at half of the fitted maximal effect; nearly all actives have a fitted effect of over 45% in size
# Summary of the method: as §1
# [5] = qHTS of pediatric cancer cell lines to identify multiple opportunities for drug repurposing: Confirmatory screen for A673 cells (AID 1347110); details: A673 Ewing sarcoma cell viability;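 further: potency means the concentration at half of the fitted maximal effect; cells exposed to compound for 48 h before the viability read; nearly all actives have a fitted effect of over 65% in size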
# From the text: Drug repurposing or repositioning has been offered as a strategy for drug development in oncology programs. This approach has special potential for childhood cancers and other rare or orphan diseases, where the expected return on new drug development has been a disincentive to pharmaceuticals.
# In this project we exploit the poly-pharmacology of drugs to discover new indications via phenotypic screening of a panel of 19 well-characterized cell lines derived from solid tumors seen in children and adolescents. The goal is to identify approved drugs with previously unrecognized anticancer properties that has the potential to reveal new mechanisms and biological processes involved in carcinogenesis or drug resistance. We employed a titration-based paradigm (quantitative high-throughput screening or qHTS), where all compounds were tested at multiple concentrations for their effect on cell viability. […] We screened the NIH Chemical Genomics Center (NCGC) Pharmaceutical Collection (NPC) and Mechanism Interrogation Plate (MIPE) small molecule collections of approved and investigational compounds against these cell lines; and measured metabolically active cells after 48 hours of compound treatment as a proxy for cell viability. […]
# [1] Shen, M et al. Quantitative high-throughput phenotypic screening of pediatric cancer cell lines identifies multiple opportunities for drug repurposing. […]
# [6] = qHTS of pediatric cancer cell lines to identify multiple opportunities for drug repurposing: Confirmatory screen for SK-N-MC cells (AID 1347111); details: SK-N-MC cell viability;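 further: potency means the concentration at half of the fitted maximal effect; cells exposed to compound for 48 h before the readout; nearly all actives have a fitted effect of over 70% in size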
# Summary of the method: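 Metabolically active cells were quantified by ATP-dependent luminescence (CellTiter-Glo, 15 min at room temperature) following 48 h treatment. Cells had been plated at 500-1,000 per well and settled for 5 h beforehand.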
# [7] = qHTS of pediatric cancer cell lines to identify multiple opportunities for drug repurposing: Confirmatory screen for BT-12 cells (AID 1347112); details: BT-12 rhabdoid tumor cells, viability; further: potency means the concentration at half of the fitted maximal effect; nearly all actives have a fitted effect of over 55% in size
# Summary of the method: as §1
# [8] = qHTS of pediatric cancer cell lines to identify multiple opportunities for drug repurposing: Confirmatory screen for LAN-5 cells (AID 1347113); details: LAN-5 neuroblastoma cell viability; further: potency means the concentration at half of the fitted maximal effect; nearly all actives have a fitted effect of over 65% in size
# Summary of the method: as §1
# [9] = qHTS of pediatric cancer cell lines to identify multiple opportunities for drug repurposing: Confirmatory screen for DAOY cells (AID 1347114); details: DAOY medulloblastoma cells viability, cytotoxicity qHTS; further: potency means the concentration at half of the fitted maximal effect; nearly all actives have a fitted effect of over 65% in size
# Summary of the method: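 Viability measured as metabolically active cells via CellTiter-Glo luminescence following 48 hours of compound exposure, 11-point dilutions in confirmatory testing. 500-1,000 cells/well plated 5 hours before dosing; controls were DMSO and 2.3 µM bortezomib.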
# [10] = qHTS of pediatric cancer cell lines to identify multiple opportunities for drug repurposing: Confirmatory screen for NB-EBc1 cells (AID 1347115); details: NB-EBc1 neuroblastoma cells, viability (cytotoxicity);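 further: potency means the concentration at half of the fitted maximal effect; cells exposed to compound for 48 h before the viability read; nearly all actives have a fitted effect of over 45% in size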
# Summary of the method: as §1
SMILES,outcome [1],Potency [2],Potency [3],Potency [4],Potency [5],Potency [6],Potency [7],Potency [8],Potency [9],Potency [10]
CCCSP(=O)(OCC)SCCC,inactive,inactive,inactive,–,–,–,–,–,–,–
C[CH2][Hg][S]c1ccccc1C(=O)O,inactive,2.66 µM (active),2.37 µM (active),2.93 µM (active),7.37 µM (active),2.93 µM (active),6.57 µM (active),4.65 µM (active),3.29 µM (active),7.37 µM (active)
